The list is not random: actives were taken first. Their share in the collection is about 5.7%.
DAX1 inh-1: inhibitors of DAX1 repression of SF-1 activated StAR promoter; 1.1% of 370,000 active; inhibition, % at 6.8 µM; HEK293T StAR-luciferase reporter, SF-1/DAX-1 repression relief; AID 652010;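 active = inhibition above the mean over all tested compounds plus 3 SD, cut at about 3.6% in these data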;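 note: 0% = DAX-1 cells with DMSO and 100% = cells lacking DAX-1 with DMSO; higher inhibition means more luminescence from relief of DAX-1 repression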
AHR act: human AHR activation; P35869; AHR-responsive luciferase reporter cells, luminescence; activation, % at 5 µM; 2.5% of 320,000 active; AID 2796; in the data active = activation above about 47%;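 note: 0% = vehicle wells and 100% = reference agonist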
Target sequence (P35869 whole entry, looked up): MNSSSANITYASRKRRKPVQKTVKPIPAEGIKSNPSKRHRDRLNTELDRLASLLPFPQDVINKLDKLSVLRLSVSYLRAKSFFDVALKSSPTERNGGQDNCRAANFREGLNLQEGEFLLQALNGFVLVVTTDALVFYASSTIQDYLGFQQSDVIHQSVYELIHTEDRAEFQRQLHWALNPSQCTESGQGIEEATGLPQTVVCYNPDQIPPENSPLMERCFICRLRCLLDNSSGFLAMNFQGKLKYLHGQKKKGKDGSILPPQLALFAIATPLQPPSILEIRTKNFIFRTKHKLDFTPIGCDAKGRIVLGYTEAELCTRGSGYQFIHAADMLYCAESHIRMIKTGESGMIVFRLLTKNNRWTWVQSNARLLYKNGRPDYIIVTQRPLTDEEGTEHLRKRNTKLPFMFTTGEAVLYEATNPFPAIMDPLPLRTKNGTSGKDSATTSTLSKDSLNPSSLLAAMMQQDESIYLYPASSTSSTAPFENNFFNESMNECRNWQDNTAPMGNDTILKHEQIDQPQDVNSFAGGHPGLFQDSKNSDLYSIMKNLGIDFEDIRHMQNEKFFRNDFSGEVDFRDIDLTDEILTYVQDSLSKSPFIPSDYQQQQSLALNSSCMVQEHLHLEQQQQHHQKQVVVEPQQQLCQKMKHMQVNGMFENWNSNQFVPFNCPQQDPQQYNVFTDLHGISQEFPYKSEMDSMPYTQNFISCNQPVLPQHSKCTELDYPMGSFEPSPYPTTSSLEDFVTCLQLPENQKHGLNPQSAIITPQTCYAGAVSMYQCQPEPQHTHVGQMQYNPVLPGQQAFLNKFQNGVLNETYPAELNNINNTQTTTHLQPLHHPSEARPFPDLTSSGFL
ssDAF12 agonist: S. stercoralis DAF-12 activation, primary screen; HEK293 ssDAF-12/GRIP1 lit1-tk-luc reporter, luminescence; % of 3 µM dafachronic acid response; activation, % at 6.8 µM; 1% of 370,000 active; AID 652126;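 active = activation above the mean over all tested compounds plus 3 SD, cut at about 0.9% in these data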;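 note: 0% = DMSO-only wells and 100% = 3 µM delta7-dafachronic acid wells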
DAX1 inh-2: inhibitors of human orphan nuclear receptor DAX1 (NR0B1). 0.99% of 340,000 active. HEK293 Gal4-DAX1 luciferase reporter, luminescence. inhibition, % at 6.75 µM;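 active = inhibition above the mean over all tested compounds plus 3 SD, cut at about 4.2% in these data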;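 note: 0% = DAX1-transfected cells with DMSO and 100% = empty-vector control cells with DMSO; inhibition shows as a rise in luminescence from relieved DAX1 repression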
hgDAF12 agonist: activates the H. glycines DAF-12 receptor ligand-binding domain. HEK293 GAL4-hgDAF12 UAS-luciferase reporter, agonist luminescence; normalized to butyrate control. activation, % at 6.8 µM. 1.8% of 370,000 active. AID 687014;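 active = activation above a cutoff set at the mean of all screened compounds plus 3 SD, cut at about 10% in these data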;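 note: 0% = DMSO wells and 100% = sodium butyrate wells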
hcDAF-12 act: activates DAF-12 receptor from parasite H. contortus; HEK293 hcDAF-12 lit1-tk-luc reporter, luminescence; 0% DMSO, 100% Δ7-dafachronic acid; activation, % at 6.8 µM; 1.4% of 370,000 active; AID 652067;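 active = activation above the mean of all tested compounds plus 3 SD, cut at about 5.5% in these data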;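 note: 100% = response to 3 µM Δ7-dafachronic acid high control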
The depositor's hits bear a star; . = no result given.

SMILES	DAX1 inh-1	AHR act	ssDAF12 agonist	DAX1 inh-2	hgDAF12 agonist	hcDAF-12 act
O=C(C1CCCCCC1)N1CC[C@@H](N2CCC(O)CC2)[C@H](O)C1	0	-4	-1	0	1	0
CCCCNCc1nc2ccccc2c(=O)[nH]1	0	3	-1	-1	2	-1
O=C(Nc1nc2ccccc2s1)c1ccccc1[N+](=O)[O-]	1	28	1.2*	0	7	2
COc1cccc(C(=O)N/N=C(/CCC(=O)O)c2ccccc2)c1	0	22	-1	0	12*	1
Nc1nc2ccccc2n1C(=O)c1ccccc1	3	10	0	-1	12*	5.6*
CCOC(=O)N/N=C/c1ccc(F)cc1F	0	1	1.0*	0	4	1
COCCn1c(C)cc(C(=O)COC(=O)C23CC4CC(CC(O)(C4)C2)C3)c1C	4.5*	0	0	4	8	5
CCCOc1ccc(C(=O)Nc2ccccc2[N+](=O)[O-])cc1	1	0	0	1	13*	4
C/C(=N\NC(=O)c1cccc(O)c1)c1ccc(NC(=O)Cc2ccccc2)cc1	6.8*	-3	0	1	10	2
N#C[C@H]1C(O)C(O)c2ccccc2N1C(=O)c1ccccc1 (some centres not stated)	0	4	-1	4.3*	0	0
Cc1ccc2cc(C#N)c(N3CCN(C(=O)c4cccs4)CC3)nc2c1	0	22	-1	-1	0	6.5*
Cc1nc(SCC(=O)c2cc3ccccc3oc2=O)c(C#N)c(C)c1C(=O)Nc1ccccc1	1	.	1.1*	.	2	1
CCCCSc1nnc(CSc2ncccn2)n1C	0	-2	-1	0	2	1
O=C(NCc1ccccc1)C(c1ccc(-c2ccccc2)cc1)n1c(=O)c(-c2cc3ccccc3[nH]2)nc2ccccc21 (configuration not stated)	2	.	1.6*	.	5	5
CC1(C)CC2CC(C)(CN2C(=O)COC(=O)c2n[nH]c(=O)c3ccccc23)C1 (configuration not stated)	0	0	-1	4.4*	1	-1
CCCOc1ccc(CN2CCOCC2)cc1OC	0	3	-1	5.3*	-1	-1
COC(=O)c1ccc(NC(=O)c2nc(S(=O)(=O)Cc3cccc(C)c3)ncc2Cl)cc1	-2	4	-1	0	-9	-4
O=C(CN1C(=O)c2ccc([N+](=O)[O-])cc2C1=O)NC1CCS(=O)(=O)C1 (configuration not stated)	0	-1	-1	5.6*	-2	1
Cc1ccc(S(=O)(=O)NCC(=O)N/N=C/c2ccccc2O)cc1	-1	2	-1	1	-1	-2
CC1=C(C(=O)N(C)C)CC(CC(=O)NCCCN(C)C)C(=O)N1Cc1ccc(F)cc1 (configuration not stated)	0	.	0	.	2	0
COc1ccc(C(=O)Nc2ccccc2C(=O)Nc2ccncc2)cc1	-1	61*	-1	0	1	3
CC1(C)Cc2nc3sc(C(=O)O)c(N)c3cc2CS1	.	2	.	.	.	.
COCc1nnc(NC(=O)c2ccc(Cl)cc2[N+](=O)[O-])s1	0	-2	-1	0	-1	-3
O=C(NCC(=O)N(CC1CCCO1)C(C(=O)NC1CCCCC1)c1ccccc1)c1cccs1 (configuration not stated)	0	1	-2	-1	-3	-2
O=C(O)CSc1ccc2ccccc2n1	1	11	-1	1	0	0
SMILES	DAX1 inh-1	AHR act	ssDAF12 agonist	DAX1 inh-2	hgDAF12 agonist	hcDAF-12 act
CCc1ccc(/C=N/NC(=O)c2ccccn2)cc1	2	4	0	0	11*	6
Cc1cc(Cl)cc2c(N=Nc3ccccc3C(=O)O)c(O)[nH]c12	0	8	-1	-1	-2	-1
O=C(CSc1nc2c([nH]c3ccccc32)c(=O)n1-c1ccccc1)NCC1CCCO1 (configuration not stated)	0	26	-1	-1	1	-1
Cc1ccc2nc3c(cc(C(=O)NCc4ccccc4)c(=N)n3CCCn3ccnc3)c(=O)n2c1	0	.	-1	0	0	-1
CCCC(=O)Nc1cccc(-c2nc3ccccc3o2)c1	0	27	-1	0	0	-1
C[N+]1(CCC(=O)c2ccccc2)CCCCC1	0	3	1.7*	1	-3	-1
CC(C)N1CCN(Cc2cccc(-c3ccco3)c2)CC1CCO (configuration not stated)	0	1	0	0	5	0
Cc1ccc(NC(=O)Cn2nnc(C(=O)NCCc3ccccc3)c2N)c(C)c1	.	5	.	0	.	.
O=C(Nc1cccnc1)c1ccc(S(=O)(=O)c2ccccc2)cc1	0	13	-1	-2	0	0
Cc1ccc(-n2nc3c(c2NC(=O)c2ccccc2)CS(=O)(=O)C3)cc1C	0	11	-1	1	2	-1
Oc1ccccc1/C=N/Nc1cccc2cccnc12	2	30	1	2	1	2
CCCC12CN3CCN(CC(C3)/C1=N\NC(=O)c1ccccc1N)C2	2	33	0	2	6	2
Cc1ccc(S(=O)(=O)N2CCCC2=O)c(C)c1N(C)S(C)(=O)=O	0	0	-1	2	-1	0
O=C(Nc1ccc(-c2nc3c(ccc4ccccc43)o2)cc1)c1ccco1	1	67*	-2	1	9	1
Cc1csc(=NC(=O)c2ccccc2)n1C	2	42	1	1	10	3
COc1cc(CNc2ccc3[nH]c(=O)[nH]c3c2)ccc1OCc1ccc(Cl)cc1	-1	1	-1	-2	-1	-1
N#Cc1ccc(-c2ccc(OCC(O)CN3CCCCC3)cc2)cc1 (configuration not stated)	0	0	-1	0	2	-2
COCCn1c(-c2ccc(Br)cc2)csc1=Nc1cccnc1	-4	11	-3	-1	-4	-3
Cc1cc(C)n(Cc2ccc(C(=O)Nc3cccc(Br)c3)o2)n1	0	74*	-2	-1	-1	-1
Cc1nc2c(c(C)c1C#N)C(=O)c1ccccc1-2	0	72*	0	0	0	3
Cc1ccc(N(C(=O)CNC(=O)c2cccs2)C(C(=O)NC2CCCC2)c2ccncc2)cc1 (configuration not stated)	0	1	-1	-2	0	2

Screening results deposited in PubChem by The Scripps Research Institute Molecular Screening Center.
